Screening data (PubChem)
Sampled rows, rich in hits. Any-hit rate of the full collection: about 1.9%.
PLCb3 inh = PLC-beta3 (human) inhibition, primary screen; Q01970; Purified PLC-beta3, fluorogenic substrate, fluorescence; inhibition, % at 12.2 µM; actives 0.18% (n = 370,000); AID 720704
PLC-gamma1 inh = blocks human PLC-gamma1 enzyme activity. actives 0.84% (n = 370,000). AID 720700. P19174. inhibition, % at 12.2 µM. purified PLC-gamma1, fluorogenic substrate, fluorescence; in the data active means inhibition above about 9.5%
Target sequence (P19174 whole entry, looked up): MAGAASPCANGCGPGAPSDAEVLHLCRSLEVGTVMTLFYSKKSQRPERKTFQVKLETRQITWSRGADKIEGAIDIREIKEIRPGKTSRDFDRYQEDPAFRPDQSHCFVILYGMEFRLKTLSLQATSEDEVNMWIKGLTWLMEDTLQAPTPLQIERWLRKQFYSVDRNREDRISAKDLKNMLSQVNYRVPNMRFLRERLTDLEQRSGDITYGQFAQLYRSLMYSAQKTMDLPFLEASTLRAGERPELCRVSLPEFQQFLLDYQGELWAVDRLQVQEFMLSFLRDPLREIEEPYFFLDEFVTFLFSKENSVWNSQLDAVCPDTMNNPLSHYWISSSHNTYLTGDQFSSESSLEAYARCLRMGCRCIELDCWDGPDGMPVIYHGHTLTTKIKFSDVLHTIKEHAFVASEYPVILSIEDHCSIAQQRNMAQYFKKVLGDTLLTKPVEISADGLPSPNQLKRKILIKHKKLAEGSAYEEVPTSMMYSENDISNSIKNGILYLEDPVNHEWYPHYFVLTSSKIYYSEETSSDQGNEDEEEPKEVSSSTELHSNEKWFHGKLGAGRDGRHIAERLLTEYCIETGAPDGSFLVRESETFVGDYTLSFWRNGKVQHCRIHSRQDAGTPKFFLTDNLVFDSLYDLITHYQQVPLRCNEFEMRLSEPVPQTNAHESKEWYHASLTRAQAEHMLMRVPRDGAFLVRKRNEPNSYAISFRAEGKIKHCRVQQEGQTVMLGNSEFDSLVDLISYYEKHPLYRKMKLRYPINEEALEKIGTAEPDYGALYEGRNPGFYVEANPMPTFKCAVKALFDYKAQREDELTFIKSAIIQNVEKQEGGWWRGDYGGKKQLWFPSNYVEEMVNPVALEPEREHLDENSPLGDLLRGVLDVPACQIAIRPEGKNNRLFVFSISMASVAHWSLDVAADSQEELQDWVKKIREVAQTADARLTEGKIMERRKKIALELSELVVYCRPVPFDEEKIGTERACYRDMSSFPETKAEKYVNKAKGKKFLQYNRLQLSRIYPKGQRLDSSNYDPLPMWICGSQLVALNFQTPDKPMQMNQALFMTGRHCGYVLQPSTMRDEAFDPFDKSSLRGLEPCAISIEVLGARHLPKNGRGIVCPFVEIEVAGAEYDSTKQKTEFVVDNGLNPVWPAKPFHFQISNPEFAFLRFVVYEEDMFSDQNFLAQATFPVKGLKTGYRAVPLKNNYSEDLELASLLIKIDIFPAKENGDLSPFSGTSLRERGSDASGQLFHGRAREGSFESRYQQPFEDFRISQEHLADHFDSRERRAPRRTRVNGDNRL
MsrA inh = inhibits bovine methionine sulfoxide reductase A. actives 0.75% (n = 360,000). inhibition, % at 15.5 µM. purified bovine MsrA, absorbance read-out; in the data active means inhibition above about 4.5%
bovine MsrA act = bovine methionine sulfoxide reductase A activation. activation, % at 10.6 µM. purified bovine MsrA, absorbance read-out. actives 0.3% (n = 360,000); in the data active means activation above about 7.5%
PLCg1 ctr = inhibits human PLC-gamma1 in PLC-beta3 counter-screen | shares compounds with PLC-gamma1 inh | purified PLC-gamma1, fluorogenic substrate, fluorescence | inhibition, % at 12.3 µM | actives 3.1% (n = 3,300); in the data active means inhibition above about 9.5%
PLCb3 confirm = human PLC-beta3 inhibition, confirmation | shares compounds with PLC-gamma1 inh | purified PLC-beta3, fluorogenic substrate fluorescence | inhibition, % at 12.3 µM | actives 1% (n = 3,300) | AID 743261
Of the large screens only hits and unclear results are named; the others gave an inactive call (follow-up assays come after a bar, where shown). Unless noted, no stated cut-off is given here; in the data, active means inhibition above about 11%; inactive means the rest.

CCOc1nc(Nc2ccc([N+](=O)[O-])cc2)nc(NC(C)(C)C)n1	PLC-gamma1 inh 9.8 | PLCg1 ctr inactive | PLCb3 confirm inactive
O=C(CCC(=O)N1CCCc2ccccc21)N1CCN(S(=O)(=O)c2ccccc2)CC1	PLC-gamma1 inh 10.6 | PLCg1 ctr inactive | PLCb3 confirm inactive
Nc1ccc(Nc2ccc([N+](=O)[O-])cc2[N+](=O)[O-])cc1	none
CCCCC(=O)N(C)c1c(CC)nc2c(OCC(=O)N3CCOCC3)cccn12	none
Cc1ccc(C(C(=O)NC2CCCCC2)N(Cc2ccco2)C(=O)C2COc3ccccc3O2)o1 (stereo unspecified)	PLC-gamma1 inh 9.6 | PLCg1 ctr inactive | PLCb3 confirm inactive
CCOc1ccc(-c2csc3ncn(-c4ccc(OC)cc4)c(=O)c23)cc1	PLC-gamma1 inh 10 | PLCg1 ctr inactive | PLCb3 confirm inactive
Cc1ccc(NC(=O)CCCSc2nc3ccccc3[nH]2)cc1	none
C=C(C)Cn1c(SCC(=O)N/N=C(\C)c2ccc([N+](=O)[O-])cc2)nnc1-c1ccc(Br)cc1	PLCb3 inh 11, PLC-gamma1 inh 10 (no result: MsrA inh, bovine MsrA act) | PLCg1 ctr inactive | PLCb3 confirm inactive
COc1ccc(OC)c(-n2c(O)cnc2Nc2nc(C)cc(C)n2)c1	none
CC(NS(C)(=O)=O)C(c1cccs1)N1CCN(C)CC1 (stereo unspecified)	PLC-gamma1 inh 10.8 | PLCg1 ctr inactive | PLCb3 confirm inactive
N/C(=N\OC(=O)c1ccccc1Cl)c1ccncc1	PLC-gamma1 inh 10 | PLCg1 ctr inactive | PLCb3 confirm inactive
COc1cc(OC)c(NC(=O)C(Sc2nc(C)cc(C)c2C#N)c2ccccc2)cc1Cl (stereo unspecified)	none (no result: bovine MsrA act)
CCN1CCN(c2nc(N)c([N+](=O)[O-])c(Nc3ccc(C)cc3)n2)CC1	PLC-gamma1 inh 13 | PLCg1 ctr inactive | PLCb3 confirm inactive
COc1cc2c(cc1OC)-c1cc(NC3CCCCCC3)nc(=O)n1CC2	none
Clc1cccc(-c2ccc(/C=N/n3cnnc3)o2)c1Cl	none
COc1cc(N)c(Cl)cc1C(=O)N[C@H]1CCN(CCCOc2ccc(F)cc2)C[C@H]1OC	none
C[C@@H]1COc2cc(N3CCCC3)ccc2S(=O)(=O)N1	none (no result: bovine MsrA act)
O=C(CCN1C(=O)/C(=C\c2ccco2)SC1=S)Nc1ccc(C(=O)O)c(O)c1	PLC-gamma1 inh 37 | PLCg1 ctr 14 | PLCb3 confirm inactive
CC(=O)c1cccc(NC(=O)Nc2ccccc2)c1	none
CCC(CC)c1nnc(NC(=O)c2cc([N+](=O)[O-])ccc2N2CCOCC2)s1	none
Cc1ccc2c(c1)c(N=Nc1cccc(C(=O)O)c1)c(O)n2C	PLC-gamma1 inh 13.2 | PLCg1 ctr inactive | PLCb3 confirm inactive
CCOc1ccc(CC2S/C(=N/c3ccccn3)NC2=O)cc1 (stereo unspecified)	PLC-gamma1 inh 11 | PLCg1 ctr inactive | PLCb3 confirm inactive
Cc1ccc(-c2cc(C(F)F)nc(NCc3cccs3)n2)cc1	none
Cc1cc(NC(=O)CSc2nnc3c4c(C)c(C)sc4ncn23)no1	PLCb3 inh 12 | PLCg1 ctr inactive | PLCb3 confirm inactive
Fc1ccc(N/N=C/c2ccncc2)c(F)c1	none
CC(C)C(=O)Nc1cccc(C(=O)NCc2ccc3c(c2)OCO3)c1	none (no result: PLCb3 inh, PLC-gamma1 inh, MsrA inh)
COc1cc[n+]([O-])cc1[N+](=O)[O-]	none
CCOc1ccc(N(CC(=O)NCCc2ccccc2)C(=O)c2csnn2)cc1	PLC-gamma1 inh 11 | PLCg1 ctr inactive | PLCb3 confirm inactive
COc1ccc(F)cc1S(=O)(=O)n1cc(C)nc1-c1ccccc1	PLCb3 inh 11 | PLCg1 ctr inactive | PLCb3 confirm inactive
Cc1cc(-c2nnc(SCc3ccccn3)o2)no1	PLCb3 inh 11, PLC-gamma1 inh 14 | PLCg1 ctr inactive | PLCb3 confirm inactive
CCOc1cc(CNCCc2ccc(S(N)(=O)=O)cc2)ccc1OCc1ccc(Cl)cc1	PLC-gamma1 inh 21 | PLCg1 ctr inactive | PLCb3 confirm inactive
O=C(O)c1cccc(COc2ccccc2Cl)c1	none
CC(C)(C)OC(=O)C[C@@H]1C/C=C\C[C@H](CC(=O)N[C@H](CO)Cc2ccccc2)C(=O)N[C@@H](Cc2c[nH]c3ccccc23)COC1=O	none
